In the library only some 3.4% were active in any assay of this set; here they are far more common.
EBV LMP1 NFkB = inhibitors of Epstein-Barr LMP1-induced NF-kappaB reporter | AID 504558 | 0.69% of 350,000 active | inhibition, % at 12.5 µM | LMP1-induced NF-kappaB luciferase reporter cells, luminescence; in the data active means inhibition above about 41%;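 further: 0% = neutral control wells and 100% = reference inhibitor control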
MITF TRPM1 inh = reduces MITF-dependent TRPM1 promoter luciferase signal | AID 488899 | inhibition, % at 12.5 µM | 0.83% of 330,000 active | SK-MEL-5 TRPM1 promoter luciferase, 24 h;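 active means mean inhibition across replicates of 60% or more, whatever share of single replicates reaches that level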
HIF-2a inh = HIF-2a inhibition; 786-0 RCC cells HIF-2a reporter, luciferase luminescence, overnight; inhibition, % at 18.8 µM; 0.72% of 360,000 active;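 active means inhibition of the luminescence signal of 40% or more relative to plate controls, in a single-dose primary screen at 18.75 µM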
TWEAK-Fn14 inh = TWEAK-Fn14 signaling inhibition. TWEAK-stimulated Fn14 reporter cells, luciferase luminescence, 8 h. inhibition, % at 10 µM. 2% of 360,000 active. AID 1159606; in the data active means inhibition above about 50%
Shn3 inh set2 = inhibitors of Schnurri-3 3'UTR reporter in osteoblasts; 0.52% of 360,000 active; AID 588674; Clone20 osteoblast Shn3 3'UTR firefly luciferase, 24 h; inhibition, % at 12.5 µM;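 active means mean inhibition of at least 75% with every replicate also reaching 75%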;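 further: 0% = median of neutral control wells and 100% = pilot-screen positive control compound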
TROY signal inh = inhibitors of TROY-dependent NF-kB signaling; Q293 LMP1-TROYcd NF-kB luciferase reporter, 4 h; inhibition, % at 10 µM; 0.98% of 360,000 active;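 active means compounds whose plate-normalised and pattern-corrected inhibition of the luciferase reporter signal at the single screening dose is 50% or more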
Starred values were filed as active, the others as inactive.

`Clc1ccc(CSc2nnc(-c3ccc4c(c3)OCO4)o2)cc1` gave EBV LMP1 NFkB -7, MITF TRPM1 inh -3, HIF-2a inh -170, TWEAK-Fn14 inh -23, Shn3 inh set2 -15 and TROY signal inh -35.
Screening O=C(C1CC=CCC1)N1CCCCCC1 (stereo unspecified) returned EBV LMP1 NFkB 7, HIF-2a inh 4, TWEAK-Fn14 inh 0, Shn3 inh set2 9 and TROY signal inh -2.
COCCNC(=O)C1CCCN(C(=O)c2ccc(OC)c(F)c2)CC1 (stereo unspecified) was read as HIF-2a inh -8, TWEAK-Fn14 inh 2, Shn3 inh set2 3 and TROY signal inh -4.
`COc1ccc(/C=C2/SC(=S)N(CCCC(=O)Nc3ccccc3C(=O)O)C2=O)cc1` gave EBV LMP1 NFkB 17, MITF TRPM1 inh 41, HIF-2a inh 91*, TWEAK-Fn14 inh 92, Shn3 inh set2 47 and TROY signal inh 75*.
For CCN1CCN(Cc2ccc(NC(=O)c3ccc(C)c(NC(=O)c4cccc5[nH]ccc45)c3)cc2C(F)(F)F)CC1 the results were EBV LMP1 NFkB 62*, MITF TRPM1 inh 4, HIF-2a inh -23, TWEAK-Fn14 inh -172, Shn3 inh set2 49 and TROY signal inh -28.
Screening Cc1ccc(C(=O)Nc2ccc3c(c2)OCO3)cc1 returned EBV LMP1 NFkB 6, MITF TRPM1 inh -4, HIF-2a inh -81, TWEAK-Fn14 inh 53*, Shn3 inh set2 6 and TROY signal inh 24.
Screening CC(OC(=O)C1CCCCC1)c1nc2ccccc2[nH]1 (stereo unspecified) returned EBV LMP1 NFkB 13, MITF TRPM1 inh 0, HIF-2a inh 12, TWEAK-Fn14 inh 59*, Shn3 inh set2 21 and TROY signal inh -7.
Screening COc1ncnc2c1ncn2CCCN(C)CCc1ccccn1 returned EBV LMP1 NFkB 2, HIF-2a inh 4, TWEAK-Fn14 inh -13, Shn3 inh set2 -8 and TROY signal inh -23.
`CC(C)C[C@H]1CN(CCCC[C@@H]2CNC(=O)C(=O)N2CC2CCCCC2)C(=O)C(=O)N1CCC1CCCCC1` gave HIF-2a inh -10, TWEAK-Fn14 inh 11 and TROY signal inh -1.
`C=CCN=C1NN=C(c2cc(C)n(CCOC)c2C)CS1` gave EBV LMP1 NFkB 45*, MITF TRPM1 inh 24, HIF-2a inh 47*, TWEAK-Fn14 inh 41, Shn3 inh set2 4 and TROY signal inh 14.
Screening N#C/C(=C/c1ccc(-c2ccc([N+](=O)[O-])cc2)o1)c1nnc(N2CCOCC2)n1-c1ccccc1 returned EBV LMP1 NFkB 4, MITF TRPM1 inh 15, HIF-2a inh -8, TWEAK-Fn14 inh 44, Shn3 inh set2 3 and TROY signal inh 10.
For CCOc1ccc(NC(=O)Nc2cc(OCC(F)(F)F)cc(OCC(F)(F)F)c2)cc1 the results were EBV LMP1 NFkB 0, MITF TRPM1 inh 25, HIF-2a inh 24, TWEAK-Fn14 inh 41, Shn3 inh set2 64 and TROY signal inh 34.
C/C(=N\Nc1nc2ccccc2s1)c1cccs1 was read as EBV LMP1 NFkB -38, MITF TRPM1 inh 16, HIF-2a inh -132, TWEAK-Fn14 inh 68*, Shn3 inh set2 15 and TROY signal inh -1.
COc1cccc(C(NC(C)=O)c2nc(-c3cccc(C(C)C)c3)cs2)c1 (stereo unspecified) was read as HIF-2a inh -11, TWEAK-Fn14 inh -4, Shn3 inh set2 -3 and TROY signal inh 0.
`S=C(N/N=C/c1ccccc1Cl)Nc1ccccc1` gave EBV LMP1 NFkB 11, MITF TRPM1 inh -23, HIF-2a inh -182, TWEAK-Fn14 inh -3, Shn3 inh set2 -40 and TROY signal inh -50.
`N#C/C(N=Nc1ccccc1O)=N\Nc1ccccc1O` gave EBV LMP1 NFkB -26, MITF TRPM1 inh 69*, HIF-2a inh -71, TWEAK-Fn14 inh 88*, Shn3 inh set2 34 and TROY signal inh 46.
`FC(F)(F)c1cccc(Oc2nc(-c3ccccc3)nnc2C(F)(F)F)c1` gave EBV LMP1 NFkB 3, MITF TRPM1 inh 0, HIF-2a inh 7, TWEAK-Fn14 inh 3, Shn3 inh set2 -2 and TROY signal inh 3.
Screening NC(=O)c1cc([N+](=O)[O-])ccc1NCc1ccc(F)cc1 returned EBV LMP1 NFkB 17, HIF-2a inh -156, TWEAK-Fn14 inh -2, Shn3 inh set2 9 and TROY signal inh -55.
For COc1cc(NC(=O)c2ccc([N+](=O)[O-])o2)ccc1NC(=O)c1ccco1 the results were EBV LMP1 NFkB -34, MITF TRPM1 inh 84*, HIF-2a inh -45, TWEAK-Fn14 inh 1, Shn3 inh set2 68 and TROY signal inh 13.
For COc1cc(NC(=O)c2ccnc(N)c2)cc(C(=O)Nc2cccc(C(F)(F)F)c2)c1 the results were EBV LMP1 NFkB 5, MITF TRPM1 inh -25, HIF-2a inh -113, TWEAK-Fn14 inh -20, Shn3 inh set2 -2 and TROY signal inh -29.
Screening CCN(CC)CCNc1cccc2sc3ccccc3c(=O)c12 returned EBV LMP1 NFkB -7, HIF-2a inh 5, TWEAK-Fn14 inh -22, Shn3 inh set2 -18 and TROY signal inh -33.
For O=C(c1cc(COc2ccc3ncccc3c2)on1)N1CCCC1 the results were EBV LMP1 NFkB 10, MITF TRPM1 inh 14, HIF-2a inh -160, TWEAK-Fn14 inh 13, Shn3 inh set2 68 and TROY signal inh -11.
CCN(Cc1ccccc1)c1ccc(/C=N/NC(=O)c2cccc(S(=O)(=O)N3CCOCC3)c2)cc1 was read as EBV LMP1 NFkB 17, MITF TRPM1 inh 1, HIF-2a inh 19, TWEAK-Fn14 inh 69*, Shn3 inh set2 15 and TROY signal inh 26.
For O=C(Nc1cccc2ccccc12)N(CCO)C1CCS(=O)(=O)C1 (stereo unspecified) the results were EBV LMP1 NFkB -4, MITF TRPM1 inh 6, HIF-2a inh 5, TWEAK-Fn14 inh 64*, Shn3 inh set2 -19 and TROY signal inh 51*.
Cc1cc(C)c2nc(N3CCOCC3)c(C#N)cc2c1 was read as EBV LMP1 NFkB 2, MITF TRPM1 inh 4, HIF-2a inh -10, TWEAK-Fn14 inh -4, Shn3 inh set2 -2 and TROY signal inh 5.
`Cc1cc(C(=O)COc2cccnc2[N+](=O)[O-])c(C)n1-c1ccccc1F` gave EBV LMP1 NFkB inconclusive, MITF TRPM1 inh 33, HIF-2a inh 50*, TWEAK-Fn14 inh 29, Shn3 inh set2 15 and TROY signal inh -12.
Cc1c(NC(=O)COC(=O)c2ccc(Cl)nc2)c(=O)n(-c2ccccc2)n1C was read as EBV LMP1 NFkB 14, MITF TRPM1 inh 1, HIF-2a inh 4, TWEAK-Fn14 inh -21, Shn3 inh set2 2 and TROY signal inh -2.
Screening CC(C)(C)c1nnc(N/N=C/c2cc(Br)ccc2O)n(N)c1=O returned EBV LMP1 NFkB inconclusive, MITF TRPM1 inh 68*, HIF-2a inh -8, TWEAK-Fn14 inh 32, Shn3 inh set2 86* and TROY signal inh -2.

Screening data: PubChem, several laboratories
